Values without a mark were called inactive. No rule for the calls is given here.
Target: Pantothenate synthetase (Mycobacterium tuberculosis (strain ATCC 25618 / H37Rv)) (UniProt P9WIL5)
Test: Recombinant Mtb pantothenate synthetase (PanC) inhibitors, coupled enzyme, confirmatory (AID 375);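 also: 0% = full reaction with vehicle and 100% = no enzyme background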
Conditions: coupled enzyme assay; at 10 µM, hits give high values

Chain of Pantothenate synthetase (Mycobacterium tuberculosis (strain ATCC 25618 / H37Rv)) (P9WIL5 whole entry, looked up): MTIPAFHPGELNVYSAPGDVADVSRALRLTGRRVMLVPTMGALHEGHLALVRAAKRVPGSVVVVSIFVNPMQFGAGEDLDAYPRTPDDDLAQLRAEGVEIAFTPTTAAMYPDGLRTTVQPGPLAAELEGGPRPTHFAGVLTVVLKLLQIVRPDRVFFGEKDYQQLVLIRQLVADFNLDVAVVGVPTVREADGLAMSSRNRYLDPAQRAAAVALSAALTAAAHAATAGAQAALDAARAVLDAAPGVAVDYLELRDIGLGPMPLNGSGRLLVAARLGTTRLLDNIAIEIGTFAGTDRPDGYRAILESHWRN

| Compound | inhibition |
| --- | --- |
| O=C(Nc1ncnc2sc3c(c12)CCCCC3)c1ccco1 | 10% |
| Cc1ccc(CCNC(=O)C2CCN(S(=O)(=O)c3cccc4nsnc34)CC2)cc1 | 6% |
| O=c1oc2ccccc2n1CCc1ccccc1 | 4% |
| CCOC(=O)c1c(C)[nH]c(C)c1C(=O)COC(=O)CNC(=O)c1ccc(OCC)cc1 | 0% |
| COCCCNS(=O)(=O)c1ccc2c(c1)CCN2C(C)=O | 0% |
| CC(=O)OC[C@H]1O[C@@H](n2ncc(=O)[nH]c2=O)[C@H](OC(C)=O)[C@@H]1OC(C)=O | 0% |
| Cn1cnc2c1c(=O)[nH]c(=O)n2C | 0% |
| Cc1ccc(N2CC(C(=O)Nc3ccc4c(c3)OCO4)CC2=O)cc1 (stereo not drawn) | 6% |
| COc1cccc(S(=O)(=O)Nc2cccnc2)c1 | 10% |
| O=C(CSc1nnc(-c2ccc(Br)o2)n1Cc1ccccc1)c1ccccc1F | 2% |
| O=C1NC(c2ccccc2)(C(F)(F)F)SC2=CCCCCN12 (stereo not drawn) | 0% |
| COc1ccc(S(=O)(=O)N2CCN(Cc3ccc(Cl)cc3)CC2)cc1 | 0% |
| O=C1C(C=NCCCn2ccnc2)=C(O)c2ccccc21 | 8% |
| N#Cc1c(N2C(=O)C3C4C=CC(C4)C3C2=O)sc2c1CCC2 (stereo not drawn) | 0% |
| Cc1oc2c(CN3CCCC3)c(O)ccc2c(=O)c1-c1ccccc1 | 0% |
| CCCCOc1cc(=O)[nH]c(=O)[nH]1 | 4% |
| CCOC(=O)c1[nH]c(C)c(C(=O)NC)c1C | 0% |
| COc1cccc(C(=O)Nc2ccc(NC(C)=O)cn2)c1 | 0% |

Source: PubChem BioAssay
